Data as given in the supplement of paper PMC6897291.

How the values were obtained:
U-2932 [1] = assay: growth inhibition by drug alone (1 - RLU/untreated control) (fraction); higher = stronger inhibition; details: 177Lu-lilotomab satetraxetan 0 ug/ml
In short: (§1)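 A radiolabelled anti-CD37 antibody conjugate (~600 MBq/mg) was applied for 18 h at 0.5 µg/ml to RIVA and 1 µg/ml to U-2932 cells, with untreated cells run alongside. All cells were washed and seeded at 3,000 cells/well onto library-printed plates at 10/100 nM (RIVA) or 10/1,000 nM (U-2932). Growth inhibition was based on RealTime-Glo luminescence compared with untreated no-drug wells. Daily reads began on day 3 after 1 h at 37°C, with each value being 1 − RLU/mean of the 48 such wells on that plate.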

RIVA [2] = assay: as above; details: 177Lu-lilotomab satetraxetan 0 ug/ml
In short: as §1

U-2932 [3] = assay: growth inhibition by drug plus 177Lu-lilotomab satetraxetan (1 - RLU/untreated control) (fraction); higher = stronger inhibition; details: 177Lu-lilotomab satetraxetan 1 ug/ml
In short: as §1

RIVA [4] = assay: as above; details: 177Lu-lilotomab satetraxetan 0.5 ug/ml
In short: as §1

SMILES | growth inhibition by drug alone (U-2932 [1]; 10 nM, time (day): 3) | growth inhibition by drug alone (U-2932 [1]; 10 nM, time (day): 4) | growth inhibition by drug alone (U-2932 [1]; 10 nM, time (day): 5) | growth inhibition by drug alone (U-2932 [1]; 10 nM, time (day): 6) | growth inhibition by drug alone (U-2932 [1]; 1000 nM, time (day): 3) | growth inhibition by drug alone (U-2932 [1]; 1000 nM, time (day): 4) | growth inhibition by drug alone (U-2932 [1]; 1000 nM, time (day): 5) | growth inhibition by drug alone (U-2932 [1]; 1000 nM, time (day): 6) | growth inhibition by drug alone (RIVA [2]; 10 nM, time (day): 3) | growth inhibition by drug alone (RIVA [2]; 10 nM, time (day): 4) | growth inhibition by drug alone (RIVA [2]; 10 nM, time (day): 5) | growth inhibition by drug alone (RIVA [2]; 10 nM, time (day): 6) | growth inhibition by drug alone (RIVA [2]; 100 nM, time (day): 3) | growth inhibition by drug alone (RIVA [2]; 100 nM, time (day): 4) | growth inhibition by drug alone (RIVA [2]; 100 nM, time (day): 5) | growth inhibition by drug alone (RIVA [2]; 100 nM, time (day): 6) | growth inhibition by drug plus 177Lu-lilotomab satetraxetan (U-2932 [3]; 10 nM, time (day): 3) | growth inhibition by drug plus 177Lu-lilotomab satetraxetan (U-2932 [3]; 10 nM, time (day): 4) | growth inhibition by drug plus 177Lu-lilotomab satetraxetan (U-2932 [3]; 10 nM, time (day): 5) | growth inhibition by drug plus 177Lu-lilotomab satetraxetan (U-2932 [3]; 10 nM, time (day): 6) | growth inhibition by drug plus 177Lu-lilotomab satetraxetan (U-2932 [3]; 1000 nM, time (day): 3) | growth inhibition by drug plus 177Lu-lilotomab satetraxetan (U-2932 [3]; 1000 nM, time (day): 4) | growth inhibition by drug plus 177Lu-lilotomab satetraxetan (U-2932 [3]; 1000 nM, time (day): 5) | growth inhibition by drug plus 177Lu-lilotomab satetraxetan (U-2932 [3]; 1000 nM, time (day): 6) | growth inhibition by drug plus 177Lu-lilotomab satetraxetan (RIVA [4]; 10 nM, time (day): 3) | growth inhibition by drug plus 177Lu-lilotomab satetraxetan (RIVA [4]; 10 nM, time (day): 4) | growth inhibition by drug plus 177Lu-lilotomab satetraxetan (RIVA [4]; 10 nM, time (day): 5) | growth inhibition by drug plus 177Lu-lilotomab satetraxetan (RIVA [4]; 10 nM, time (day): 6) | growth inhibition by drug plus 177Lu-lilotomab satetraxetan (RIVA [4]; 100 nM, time (day): 3) | growth inhibition by drug plus 177Lu-lilotomab satetraxetan (RIVA [4]; 100 nM, time (day): 4) | growth inhibition by drug plus 177Lu-lilotomab satetraxetan (RIVA [4]; 100 nM, time (day): 5) | growth inhibition by drug plus 177Lu-lilotomab satetraxetan (RIVA [4]; 100 nM, time (day): 6)
Cc1ccnc(NS(=O)(=O)c2ccc(NC(=O)Nc3ccc(S(=O)(=O)Nc4nccc(C)n4)cc3)cc2)n1 | 0.175 | 0.112 | -0.00245 | -0.0763 | 0.114 | 0.089 | -0.0667 | -0.0262 | 0.0129 | 0.0204 | -0.0366 | -0.304 | -0.284 | -0.137 | -0.166 | -0.281 | 0.0395 | 0.0885 | 0.162 | 0.182 | 0.099 | 0.13 | 0.195 | 0.303 | 0.581 | 0.617 | 0.633 | 0.636 | 0.492 | 0.533 | 0.541 | 0.545
Cc1ccc(NC(=O)c2ccc(CN3CC[C@H](N(C)C)C3)c(C(F)(F)F)c2)cc1Nc1nccc(-c2cncnc2)n1 [Bafetinib (INNO-406)] | 0.0934 | 0.0624 | -0.0124 | 0.0553 | 0.0275 | -0.0147 | -0.073 | 0.062 | 0.236 | 0.204 | 0.191 | 0.188 | -0.279 | -0.213 | -0.225 | -0.275 | 0.0136 | 0.0566 | 0.138 | 0.239 | 0.00697 | 0.00776 | 0.0531 | 0.226 | 0.594 | 0.623 | 0.652 | 0.658 | 0.392 | 0.503 | 0.513 | 0.535
COC(=O)c1ccc2c(C(=Nc3ccc(N(C)C(=O)CN4CCN(C)CC4)cc3)c3ccccc3)c(O)[nH]c2c1 [BIBF1120 (Vargatef)] | -0.0536 | -0.0365 | -0.0213 | 0.0413 | -0.121 | -0.0853 | -0.113 | -0.173 | -0.119 | -0.148 | -0.188 | -0.27 | -0.285 | -0.322 | -0.347 | -0.414 | -0.06 | -0.0397 | -0.00235 | 0.146 | -0.172 | -0.0703 | -0.0418 | -0.00489 | 0.292 | 0.437 | 0.461 | 0.479 | 0.251 | 0.362 | 0.366 | 0.375
CCN(CC)CCNC(=O)c1c(C)[nH]c(/C=C2\C(=O)Nc3ccc(F)cc32)c1C [Sunitinib Malate (Sutent)] | 0.0107 | 0.0161 | -0.0625 | -0.274 | -0.0117 | -0.00484 | -0.0741 | -0.207 | -0.117 | -0.163 | -0.216 | -0.511 | -0.295 | -0.315 | -0.325 | -0.492 | -0.0903 | -0.0528 | -0.026 | 0.0273 | -0.0792 | -0.017 | -0.0458 | -0.033 | 0.291 | 0.452 | 0.477 | 0.49 | 0.257 | 0.374 | 0.387 | 0.364
O=C1C(Cl)=C(NCCN2CCOCC2)C(=O)c2ncccc21 | 0.114 | 0.106 | 0.0132 | 0.0178 | 0.227 | 0.184 | 0.124 | 0.0852 | 0.0132 | 0.0904 | -0.00365 | -0.238 | 0.102 | 0.139 | 0.12 | 0.0933 | 0.114 | 0.165 | 0.247 | 0.272 | 0.201 | 0.211 | 0.241 | 0.349 | 0.584 | 0.632 | 0.638 | 0.641 | 0.591 | 0.62 | 0.626 | 0.631
COc1ccc(C2=N[C@@H](c3ccc(Cl)cc3)[C@@H](c3ccc(Cl)cc3)N2C(=O)N2CCNC(=O)C2)c(OC(C)C)c1 [Nutlin-3] | -0.04 | -0.0423 | -0.094 | -0.287 | -0.0802 | -0.0948 | -0.145 | -0.237 | -0.198 | -0.261 | -0.371 | -0.533 | -0.567 | -0.492 | -0.511 | -0.69 | -0.0474 | 0.00784 | 0.0366 | 0.0903 | -0.00272 | -0.0242 | 0.00355 | 0.11 | 0.386 | 0.472 | 0.502 | 0.521 | 0.328 | 0.467 | 0.479 | 0.496
CS(=O)(=O)c1ccc(C(=O)Nc2ccc(Cl)c(-c3ccccn3)c2)c(Cl)c1 [Vismodegib (GDC-0449)] | 0.11 | 0.072 | -0.091 | -0.101 | 0.0775 | 0.075 | 0.0248 | 0.00134 | 0.089 | 0.121 | 0.101 | -0.0572 | -0.253 | -0.16 | -0.186 | -0.299 | 0.055 | 0.116 | 0.202 | 0.219 | 0.117 | 0.138 | 0.194 | 0.297 | 0.631 | 0.647 | 0.682 | 0.672 | 0.538 | 0.568 | 0.591 | 0.608
